Data published in PubChem BioAssay (Tox21).
Inconclusive results are not listed. The source made the active and inactive calls. Unless noted, calls follow the shape of the full dose curve.

Experiments:
[1] = Nuclear factor erythroid 2-related factor 2/antioxidant responsive element (Nrf2/ARE) small molecule agonists: qHTS cell viability counter screen in human keratinocytes (AID 1919968; active = well fitted curve in the direction sought with a large enough effect in the repeat runs; an effect the other way counts as inactive or inconclusive; also: nearly all actives have a fitted effect of over 55% in size)
Method in brief: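 Seed 1,500 KeratinoSens cells per well, then incubate 5 h at 37 C/5% CO2. Add compounds in DMSO and incubate 23 h. Add CellTiter-Fluor, wait 1 h and read fluorescence.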

[2] = target: Gonadotropin-releasing hormone receptor (Homo sapiens) (UniProt P30968); assay: Human gonadotropin-releasing hormone receptor (GnRHR) small molecule agonists, calcium flux assay in GnRHR-HEK293 cells (AID 1920063); also: nearly all actives have a fitted effect of over 35% in size
Sequence of Gonadotropin-releasing hormone receptor (Homo sapiens) (P30968 whole entry, looked up): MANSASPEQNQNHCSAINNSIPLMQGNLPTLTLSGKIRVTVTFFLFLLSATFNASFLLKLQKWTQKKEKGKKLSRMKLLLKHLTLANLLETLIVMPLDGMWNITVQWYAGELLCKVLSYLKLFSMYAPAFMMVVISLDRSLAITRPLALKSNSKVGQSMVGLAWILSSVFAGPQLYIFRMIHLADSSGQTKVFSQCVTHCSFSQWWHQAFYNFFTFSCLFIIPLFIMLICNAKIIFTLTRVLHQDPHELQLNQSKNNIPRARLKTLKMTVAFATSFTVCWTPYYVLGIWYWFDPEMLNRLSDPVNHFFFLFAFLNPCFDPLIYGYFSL
Method in brief: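 Cells: HEK293 stably expressing human GnRHR. Steps: overnight (18 h) culture, 1 h calcium dye loading at 37 C, compound addition, kinetic fluorescence read at 480/540 nm. Each compound tested at 15 concentrations in triplicate.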

[3] = target: KiSS-1 receptor (Homo sapiens) (UniProt Q969F8); assay: Human kisspeptin (KISS1R) small molecule agonists, calcium flux assay in KISS1R-HEK293 cells (AID 1920064; active = well fitted curve in the direction sought with a large enough effect in the repeat runs; an effect the other way counts as inactive or inconclusive)
Sequence of KiSS-1 receptor (Homo sapiens) (Q969F8 whole entry, looked up): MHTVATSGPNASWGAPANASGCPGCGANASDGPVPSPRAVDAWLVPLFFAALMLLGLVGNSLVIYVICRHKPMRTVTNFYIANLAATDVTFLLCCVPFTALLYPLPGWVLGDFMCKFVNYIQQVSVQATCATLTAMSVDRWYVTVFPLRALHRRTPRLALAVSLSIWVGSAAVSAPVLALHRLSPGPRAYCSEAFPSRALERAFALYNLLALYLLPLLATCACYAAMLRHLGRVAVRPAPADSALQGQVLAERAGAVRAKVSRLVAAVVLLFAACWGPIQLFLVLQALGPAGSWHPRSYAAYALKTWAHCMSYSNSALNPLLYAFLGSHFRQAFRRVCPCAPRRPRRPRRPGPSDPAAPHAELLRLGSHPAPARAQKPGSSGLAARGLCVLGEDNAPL
Method in brief: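 Cells plated and incubated 18 h; dye added, 1 h at 37 C; compounds in DMSO pinned in; signal read at 480/540 nm every second for 3 min. Each compound tested at 15 concentrations in triplicate.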

[4] = G protein-coupled receptor (GPCR) small molecule agonists, calcium flux assay: HEK293 wild type cell line counter screen (AID 1920065)
Method in brief: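 Counter-screen of the Tox21 10K library for non-specific calcium release: dye-loaded cells received compounds in DMSO and were monitored by kinetic fluorescence (480/540 nm, 3 min). Fifteen concentrations, run in triplicate.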

[5] = p53 small molecule agonists, cell-based qHTS assay with rat liver microsomes (AID 1963578)
Method in brief: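 Quantitative HTS of the Tox21 10K library: p53RE-bla cells, rat liver microsomes plus NADPH at 0.5 mg/mL final each, 16 h at 37 C, beta-lactamase fluorescence detection.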

[6] = p53 small molecule agonists, cell-based qHTS assay with human liver microsomes: qHTS cell viability counter screen (AID 1963579); also: nearly all actives have a fitted effect of over 45% in size
Method in brief: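 Viability of p53RE-bla cells is measured as CellTiter-Glo luminescence following a 16 h, 37 C incubation with compound, liver microsomes from human donors and NADPH.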

[7] = p53 small molecule agonists, cell-based qHTS assay with rat liver microsomes: qHTS cell viability counter screen (AID 1963580); also: nearly all actives have a fitted effect of over 45% in size
Method in brief: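 Intracellular ATP, by CellTiter-Glo luminescence, defines viability. HCT-116 p53RE-bla cells, 4,000 per well, were compound-treated in the presence of rat liver microsomes and NADPH for 16 h at 37 C.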

[8] = p53 small molecule agonists, cell-based qHTS assay: qHTS cell viability counter screen (AID 1963581); also: nearly all actives have a fitted effect of over 45% in size
Method in brief: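 Cells: HCT-116 with p53 response element-driven beta-lactamase. Treatment: 16 h, 37 C, compounds in DMSO. Read: CellTiter-Glo luminescence after 30 min RT.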

[9] = p53 small molecule agonists, cell-based qHTS assay (AID 1963582; active = well fitted activation curve with a large enough effect in the signal ratio in the repeat runs, not every such curve was filed as active; the % refers to the signal ratio)
Method in brief: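 Quantitative HTS in p53RE-bla cells: after a 5 h settling period, compounds delivered in DMSO were left on cells for 16 h at 37 C, and reporter induction was measured as fluorescence following 2 h substrate loading.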

[10] = target: 5-hydroxytryptamine receptor 2A (Homo sapiens) (UniProt P28223); assay: 5-hydroxytryptamine receptor 2A (HTR2A) small molecule antagonists, cell-based qHTS assay (AID 1963586); also: nearly all actives have a fitted effect of over 45% in size
Sequence of 5-hydroxytryptamine receptor 2A (Homo sapiens) (P28223 whole entry, looked up): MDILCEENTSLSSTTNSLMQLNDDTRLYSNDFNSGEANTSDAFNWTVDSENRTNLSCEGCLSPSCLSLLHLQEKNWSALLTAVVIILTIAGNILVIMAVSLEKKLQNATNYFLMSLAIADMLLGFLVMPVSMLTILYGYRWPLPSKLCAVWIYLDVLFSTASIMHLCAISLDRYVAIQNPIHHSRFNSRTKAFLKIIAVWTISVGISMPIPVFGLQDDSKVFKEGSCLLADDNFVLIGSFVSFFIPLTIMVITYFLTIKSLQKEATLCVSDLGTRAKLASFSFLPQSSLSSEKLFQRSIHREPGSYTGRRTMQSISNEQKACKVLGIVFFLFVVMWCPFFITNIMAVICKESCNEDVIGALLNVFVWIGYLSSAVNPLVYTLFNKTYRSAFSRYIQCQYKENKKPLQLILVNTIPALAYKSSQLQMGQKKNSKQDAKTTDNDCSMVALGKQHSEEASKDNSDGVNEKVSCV
Method in brief: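 Antagonist-mode intracellular calcium assay: DOI (4 nM) added after 5 min compound pre-incubation at room temperature to dye-loaded HTR2A-CHO cells. Fluorescence followed for 3 min, sampled every second.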

[11] = target: 5-hydroxytryptamine receptor 2A (Homo sapiens) (UniProt P28223); assay: 5-hydroxytryptamine receptor 2A (HTR2A) small molecule agonists, cell-based qHTS assay (AID 1963587); also: nearly all actives have a fitted effect of over 30% in size
Method in brief: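 Kinetic calcium-flux fluorescence (2 min, 1 sec intervals) after compound addition in agonist mode. HTR2A-CHO cells were cultured 18 h, then dye-loaded 1 h at 37 C.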

[12] = target: Muscarinic acetylcholine receptor M1 (Homo sapiens) (UniProt P11229); assay: Cholinergic receptor muscarinic 1 (CHRM1) small molecule antagonists, cell-based qHTS assay (AID 1963588); also: nearly all actives have a fitted effect of over 40% in size
Sequence of Muscarinic acetylcholine receptor M1 (Homo sapiens) (P11229 whole entry, looked up): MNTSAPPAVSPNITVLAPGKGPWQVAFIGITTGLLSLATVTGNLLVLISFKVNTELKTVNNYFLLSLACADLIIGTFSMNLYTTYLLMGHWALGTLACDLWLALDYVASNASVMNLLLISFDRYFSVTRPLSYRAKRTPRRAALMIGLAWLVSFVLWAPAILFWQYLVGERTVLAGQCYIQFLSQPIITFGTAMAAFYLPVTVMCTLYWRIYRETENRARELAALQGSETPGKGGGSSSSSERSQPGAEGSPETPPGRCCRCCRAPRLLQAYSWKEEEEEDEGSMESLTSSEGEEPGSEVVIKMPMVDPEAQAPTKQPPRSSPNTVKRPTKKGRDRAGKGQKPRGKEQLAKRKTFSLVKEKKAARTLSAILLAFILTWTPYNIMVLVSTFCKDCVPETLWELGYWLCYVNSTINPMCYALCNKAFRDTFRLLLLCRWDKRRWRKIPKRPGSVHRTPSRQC
Method in brief: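 CHRM1-CHO calcium-flux assay, antagonist mode. Cells were seeded 18 h, dye-loaded 1 h at 37 C and given compound for 5 min at RT, then acetylcholine was added at 50nM. FDSS fluorescence was read 3 min; 15 concentrations, three runs.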

[13] = target: Muscarinic acetylcholine receptor M1 (Homo sapiens) (UniProt P11229); assay: Cholinergic receptor muscarinic 1 (CHRM1) small molecule agonists, cell-based qHTS assay (AID 1963589); also: nearly all actives have a fitted effect of over 35% in size
Method in brief: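 Agonist-mode qHTS in CHO cells stably carrying human muscarinic M1. Intracellular calcium is tracked by fluorescence every second after compound transfer; each compound runs at 15 concentrations in three independent runs.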

[14] = cAMP Responsive Elements (CRE) small molecule agonists, cell-based qHTS assay (AID 1963590)
Method in brief: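 Agonist mode qHTS in CRE-bla HEK 293T cells: compounds dosed from DMSO for 3 h at 37 C/5% CO2, followed by LiveBLAzer B/G FRET substrate for 2 h at room temperature.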

[15] = cAMP Responsive Elements (CRE) small molecule antagonists, cell-based qHTS assay (AID 1963591; active = well fitted inhibition curve with a large enough effect in the signal ratio in the repeat runs, not every such curve was filed as active; the % refers to the signal ratio)
Method in brief: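 Antagonist mode: test compounds are co-incubated with the adenylyl cyclase activator NKH477 (0.25 uM final) on CRE-bla HEK293T cells for 3 h at 37 °C, followed by LiveBLAzer substrate loading.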

[16] = target: Beta-2 adrenergic receptor (Homo sapiens) (UniProt P07550); assay: Adrenergic beta2 receptor (ADRB2) small molecule antagonists, cell-based qHTS assay (AID 1963592); also: series mostly up to about 92 µM; nearly all actives have a fitted effect of over 50% in size
Sequence of Beta-2 adrenergic receptor (Homo sapiens) (P07550 whole entry, looked up): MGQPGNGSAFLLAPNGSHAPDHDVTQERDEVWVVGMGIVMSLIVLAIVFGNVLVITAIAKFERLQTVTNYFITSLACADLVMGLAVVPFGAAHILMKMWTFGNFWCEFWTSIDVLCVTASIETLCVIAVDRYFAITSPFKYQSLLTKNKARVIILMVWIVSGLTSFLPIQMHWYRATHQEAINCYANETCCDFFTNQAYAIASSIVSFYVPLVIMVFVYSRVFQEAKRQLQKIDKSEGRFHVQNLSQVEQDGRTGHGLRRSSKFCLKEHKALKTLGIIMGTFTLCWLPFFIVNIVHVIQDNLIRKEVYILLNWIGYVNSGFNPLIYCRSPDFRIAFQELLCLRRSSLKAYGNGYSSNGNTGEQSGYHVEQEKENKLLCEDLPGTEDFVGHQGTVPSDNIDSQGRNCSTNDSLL
Method in brief: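 Cells (CHO, stable ADRB2 overexpression) incubated 18-20hr at 37C; compounds added from DMSO; agonist mix (1nM isoproterenol, 100uM IBMX, 25uM Ro-20-1724) added; 0.5hr RT; d2-cAMP and anti-cAMP-cryptate added; 1hr RT; 665/615 nm read.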

[17] = target: Beta-2 adrenergic receptor (Homo sapiens) (UniProt P07550); assay: Adrenergic beta2 receptor (ADRB2) small molecule agonists, cell-based qHTS assay (AID 1963593);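 also: CHO cells stably overexpressing human ADRB2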
Method in brief: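 CHO cells stably over-expressing ADRB2 were plated overnight at 37C, then dosed with compounds plus a stimulation mix containing 100uM IBMX and 25uM Ro-20-1724 for 0.5hr at room temperature. cAMP was measured by HTRF competition, 1hr.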

[18] = target: D(2) dopamine receptor (Homo sapiens) (UniProt P14416); assay: Dopamine D2 receptor (DRD2) small molecule agonists, cell-based qHTS assay (AID 1963594); also: nearly all actives have a fitted effect of over 35% in size
Sequence of D(2) dopamine receptor (Homo sapiens) (P14416 whole entry, looked up): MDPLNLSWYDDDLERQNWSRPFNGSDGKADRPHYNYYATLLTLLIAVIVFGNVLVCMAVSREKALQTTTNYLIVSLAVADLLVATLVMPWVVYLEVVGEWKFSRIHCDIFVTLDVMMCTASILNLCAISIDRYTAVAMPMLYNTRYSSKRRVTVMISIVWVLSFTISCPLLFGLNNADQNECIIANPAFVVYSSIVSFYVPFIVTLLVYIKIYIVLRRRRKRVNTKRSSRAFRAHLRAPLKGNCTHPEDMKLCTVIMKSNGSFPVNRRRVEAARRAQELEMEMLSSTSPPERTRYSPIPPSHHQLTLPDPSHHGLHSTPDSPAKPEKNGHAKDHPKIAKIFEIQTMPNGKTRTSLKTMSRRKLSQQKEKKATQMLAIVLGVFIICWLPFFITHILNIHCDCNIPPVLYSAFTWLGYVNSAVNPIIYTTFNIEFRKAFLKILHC
Method in brief: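 cAMP accumulation in DRD2-HEK293 cells measured by HTRF after 1 h detection; compounds added 10 min before NKH477 (200nM […]) forskolin-analogue stimulation, 30 min at room temperature, with Ro20-1724 present at 0.1 mM final.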

[19] = target: D(2) dopamine receptor (Homo sapiens) (UniProt P14416); assay: Dopamine D2 receptor (DRD2) small molecule antagonists, cell-based qHTS assay (AID 1963595; active = well fitted inhibition curve with a large enough effect in the signal ratio in the repeat runs, with a control signal flat; the % refers to the signal ratio)
Method in brief: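 In this cell-based antagonist screen, compounds act for 10 min at room temperature before a 30 min challenge with 12 nM quinpirole and 200 nM NKH477. cAMP is quantified by HTRF competition in DRD2-HEK293 cells containing 0.1 mM Ro20-1724.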

[20] = p53 small molecule agonists, cell-based qHTS assay with human liver microsomes (AID 1963577);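 also: p53 response element beta-lactamase reporter cells with liver microsomes plus NADPH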
Method in brief: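 HLM-supplemented p53RE-bla reporter assay: 16 h compound exposure at 37 C, microsomes and NADPH each 0.5 mg/mL final, read by fluorescence intensity.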

Measured: Potency

CCC(C)SSC(C)CC (stereo not given)
inactive: [1] | [2] | [3] | [4] | [5] | [6] | [7] | [8] | [9] | [10] | [11] | [12] | [13] | [14] | [15] | [16] | [17] | [18] | [19]

O=c1n(CCO)c(=O)n(CCO)c(=O)n1CCO
inactive: [1] | [2] | [3] | [4] | [20] | [5] | [7] | [8] | [9] | [10] | [11] | [12] | [13] | [15] | [16] | [17] | [18] | [19]

Cn1c(=O)c2c(ncn2C)n(C)c1=O
inactive: [1] | [2] | [3] | [4] | [20] | [5] | [6] | [8] | [14] | [15] | [16] | [18] | [19]

CC(COC(=O)c1ccccc1)OC(=O)c1ccccc1 (stereo not given)
inactive: [1] | [2] | [3] | [4] | [20] | [5] | [7] | [8] | [9] | [10] | [11] | [12] | [13] | [14] | [15] | [16] | [17] | [18] | [19]

c1ccc2c(c1)ccc1ncccc12
inactive: [1] | [2] | [3] | [4] | [6] | [7] | [8] | [10] | [11] | [12] | [13] | [16] | [18] | [19]

COC(=O)OC
inactive: [1] | [2] | [3] | [4] | [20] | [6] | [7] | [8] | [9] | [10] | [11] | [12] | [13] | [14] | [15] | [16] | [17] | [18]

O=C1CCC(=O)N1
inactive: [1] | [2] | [3] | [4] | [5] | [6] | [7] | [8] | [9] | [10] | [11] | [12] | [13] | [14] | [15] | [16] | [17] | [18] | [19]
